Data reported in PubChem BioAssay AID2283112 (EPA ToxCast).
Inconclusive results are not listed. The source made the active and inactive calls. Rule for the calls: active = hit-call score of the fitted dose curve at least 0.9, where 1 is the maximum; inconclusive = response in the unintended direction; inactive = score below 0.9.

What follows are compounds tested against rat CYP1A1, Cyp1a1 (gene 24296) (UniProt P00185) (assay: NVS_ADME_rCYP1A1: NovaScreen (NVS) CYP450-related Enzyme Activity (ADME) Assay for rat CYP1A1).
Sequence of rat CYP1A1, Cyp1a1 (gene 24296) (P00185 whole entry, looked up): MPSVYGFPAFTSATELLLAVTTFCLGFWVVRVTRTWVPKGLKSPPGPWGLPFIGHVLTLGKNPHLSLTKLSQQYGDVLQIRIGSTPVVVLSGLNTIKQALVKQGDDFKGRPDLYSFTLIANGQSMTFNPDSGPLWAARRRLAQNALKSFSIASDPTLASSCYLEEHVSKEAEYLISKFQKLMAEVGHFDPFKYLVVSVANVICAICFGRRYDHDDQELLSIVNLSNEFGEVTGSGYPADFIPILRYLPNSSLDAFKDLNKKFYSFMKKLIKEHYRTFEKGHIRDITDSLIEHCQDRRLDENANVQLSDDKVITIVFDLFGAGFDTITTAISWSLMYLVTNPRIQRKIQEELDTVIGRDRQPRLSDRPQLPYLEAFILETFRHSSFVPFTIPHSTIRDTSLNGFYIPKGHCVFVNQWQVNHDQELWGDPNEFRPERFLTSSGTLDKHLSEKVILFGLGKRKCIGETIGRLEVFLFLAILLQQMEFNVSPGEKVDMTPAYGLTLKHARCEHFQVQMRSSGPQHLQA
Procedure: NVS_ADME_rCYP1A1 is a biochemical, single-readout assay that uses extracted gene-proteins from baculovirus-insect cells in a cell-free assay. Measurements were taken 1 hour after chemical dosing in a 96-well plate.NVS_ADME_rCYP1A1 is one of one assay component(s) measured or calculated from the NVS_ADME_rCYP1A1 assay. It is designed to make measurements of enzyme activity, a form of enzyme reporter, as detected with fluorescence intensity signals by Fluorescence technology.Data from the assay component NVS_ADME_rCYP1A1 was analyzed into 1 assay endpoint. This assay endpoint, NVS_ADME_rCYP1A1, was analyzed in the positive analysis fitting direction relative to Acetonitrile as the negative control and baseline of activity. Using a type of enzyme reporter, loss-of-signal activity can be used to understand changes in the enzymatic activity as they relate to the gene Cyp1a1. Furthermore, this assay endpoint can be referred to as a primary readout, because this assay has produced multiple assay endpoints where this one serves a enzymatic activity function. To generalize the intended target to other relatable targets, this assay endpoint is annotated to the cyp intended target family, where the subfamily is xenobiotic metabolism.
Binding assays used specific radioligands (tritiated, iodinated) with non-radioactive competitive displacement ligands in agonist or antagonist protocols (as indicated) and various reference compounds and inhibitors to titrate specific binding to receptors and transporters. Most enzyme assays (CYPs, kinases, phosphatases, proteases, HDACs) used recombinant protein and specific substrates (fluorescence mostly, some colorimetric and radioactive) and inhibitors, followed by a biochemical separation of substrate and product. All assays for the biochemical HTS were initially run in duplicate at a single concentration (10 uM for CYP450 assays and 25 uM for all others). Assay-chemical combinations meeting a pre-defined threshold (e.g., 30% inhibition and other criteria defined below) were then run in singleton concentration-response format with maximum concentration of 20 uM for CYPs and 50 uM for all others. Each assay was run with positive and negative controls, and concurrent controls on every plate. The follow-up (secondary) screen tested active chemical-pairs in concentration series, as well as a few additional assays not tested in the primary screen, some selected negative inactives, and several cases re-run in the concentration series for confirmatory purposes.
`COP(=S)(OC)Oc1ccc([N+](=O)[O-])c(C)c1` was tested, and the outcome was “inactive”.
With `CC[C@H](C)[C@H]1O[C@]2(C=C[C@@H]1C)C[C@@H]1C[C@@H](C/C=C(\C)[C@@H](O[C@H]3C[C@H](OC)[C@@H](O[C@H]4C[C@H](OC)[C@@H](O)[C@H](C)O4)[C@H](C)O3)[C@@H](C)/C=C/C=C3\CO[C@@H]4[C@H](O)C(C)=C[C@@H](C(=O)O1)[C@]34O)O2` (tested in a mixture with another compound) the outcome was “inactive”.
For `CC(C)(C)C(=O)C(Oc1ccc(Cl)cc1)n1cncn1` (stereo not given), the AC50 was 16.9 µM (active).
`COP(=S)(OC)Oc1ccc([N+](=O)[O-])cc1` was tested, and the outcome was “inactive”.
For `CC[C@H](C)[C@H]1O[C@]2(C=C[C@@H]1C)C[C@@H]1C[C@@H](C/C=C(\C)[C@@H](O[C@H]3C[C@H](OC)[C@@H](O[C@H]4C[C@H](OC)[C@@H](NC)[C@H](C)O4)[C@H](C)O3)[C@@H](C)/C=C/C=C3\CO[C@@H]4[C@H](O)C(C)=C[C@@H](C(=O)O1)[C@]34O)O2`, the outcome was “inactive”.
With `CCOP(=S)(OCC)SCn1c(=O)oc2cc(Cl)ccc21` the outcome was “inactive”.
In the case of `COP(=S)(OC)SCn1nnc2ccccc2c1=O`, the outcome is reported as “inactive”.
`CCOP(=S)(OCC)Oc1ccc([N+](=O)[O-])cc1` was tested, and the AC50 was 7.95 µM (active).
For `COc1nc(C)nc(NC(=O)NS(=O)(=O)c2ccccc2Cl)n1`, the outcome was “inactive”.
With `CCCN(CCOc1c(Cl)cc(Cl)cc1Cl)C(=O)n1ccnc1` the AC50 was 2.23 µM (active).
